Results on 13 compounds are retold here after the supplement of paper PMC10646978.

± gives the standard deviation.

What all share (details): modulator concentration 10 µM
The subject of test [1] is RAW-Dual (murine macrophage reporter line). The experiment in a line: NF-kB reporter (SEAP) activity fold change vs agonist alone; higher = enhanced NF-kB activity. The method in brief:
(§1)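 RAW-Dual murine macrophage reporter cells were seeded at 50 000 per well in 384-well plates and pre-incubated 1 hour at 37 °C with compound pin-transferred to 10 μM final. After 1 hour, a PRR agonist was added and cells incubated overnight. Supernatant NF-κB (SEAP, QUANTI-Blue, 620 nm absorbance) and IRF (Lucia luciferase, QUANTI-Luc, luminescence) signals were divided by the mean agonist-only control on the same plate to give fold change. Two replicate plates were averaged, with errors by propagation.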

For test [2] the test system is unchanged. The experiment in a line: IRF reporter (Lucia luciferase) activity fold change vs agonist alone; higher = enhanced IRF activity. The method in brief:
as §1

Test [3] shares this test system. The experiment in a line: viability score (confluency relative to resting cells, overnight) (fraction); higher = more viable, active = viable (0.7 or more). The method in brief: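 Two confluency masks, generated with IncuCyte software over all imaged wells, were applied to IncuCyte images of RAW-Dual macrophages. The cells, in 384-well plates, had been exposed overnight to 10 μM final compound. The viability score is confluency as a fraction of resting cells, and a compound met the cutoff only with both masks above 70% of resting cells.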

The mark [4] stands for this setting: agonist: CpG ODN 1826 0.5 ug/mL.

Regarding `O=C1CSC(=S)N1N=Cc1ccc(O)c([N+](=O)[O-])c1`, the NF-kB reporter in test [1] (setting [4]) worked out at 0.956 ± 0.091; in test [1] (agonist: LPS 0.1 ug/mL), 1.1 ± 0.11; in test [1] (agonist: MPLA […]), 0.97 ± 0.084. Besides, the results for the IRF reporter in test [2] (agonist: 3'3'-cGAMP 10 ug/mL), in test [2] (agonist: LPS 0.1 ug/mL) and in test [2] (agonist: MPLA […]) were 1.04 ± 0.027, 1.75 ± 0.36 and 1.1 ± 0.17, respectively. Moreover, the viability score in test [3] was 0.994 (active).

Consider `Oc1ccccc1C=NNc1nc(-c2ccccc2)cc(-c2ccccc2)n1`, for which the results for the NF-kB reporter in test [1] (setting [4]), in test [1] (agonist: LPS 0.1 ug/mL) and in test [1] (agonist: MPLA […]) were 0.769 ± 0.066, 1.02 ± 0.088 and 1.03 ± 0.12, respectively. Further, the IRF reporter in test [2] (agonist: 3'3'-cGAMP 10 ug/mL) is 1.19 ± 0.12; in test [2] (agonist: LPS 0.1 ug/mL), 1.16 ± 0.16; in test [2] (agonist: MPLA […]), 1.26 ± 0.2. The viability score in test [3] is 0.987 (active).

As for `Cc1ccc(CCC(=O)N2CC(N3C(=O)C4CC=CCC4C3=O)C2)cc1F` (stereo unspecified), the NF-kB reporter in test [1] (setting [4]) came out at 0.728 ± 0.26; in test [1] (agonist: LPS 0.1 ug/mL) it was 1.1 ± 0.1; in test [1] (agonist: MPLA […]), 1 ± 0.044. The results for the IRF reporter in test [2] (agonist: 3'3'-cGAMP 10 ug/mL), in test [2] (agonist: LPS 0.1 ug/mL) and in test [2] (agonist: MPLA […]) were 0.741 ± 0.037, 1.05 ± 0.12 and 0.87 ± 0.092, respectively. Further, in test [3], the viability score is 1 (active).

In the case of `O=[N+]([O-])c1ccc(CSc2nc3ccccc3[nH]2)cc1`, the results for the NF-kB reporter in test [1] (setting [4]), in test [1] (agonist: LPS 0.1 ug/mL) and in test [1] (agonist: MPLA […]) were 0.971 ± 0.076, 0.87 ± 0.048 and 1.01 ± 0.024, respectively. The IRF reporter in test [2] (agonist: 3'3'-cGAMP 10 ug/mL) came to 0.834 ± 0.048; in test [2] (agonist: LPS 0.1 ug/mL), 1.02 ± 0.13; in test [2] (agonist: MPLA […]), 1.12 ± 0.11. Besides, the viability score in test [3] is 0.995 (active).

Turning to `CCOc1ccc(CC(=O)N2C3C=CCC2CC3)cc1` (stereo unspecified), the NF-kB reporter was determined as 0.942 ± 0.1 in test [1] (setting [4]), 1.09 ± 0.1 in test [1] (agonist: LPS 0.1 ug/mL) and 1.01 ± 0.061 in test [1] (agonist: MPLA […]). For the same compound, the IRF reporter turned out to be 1.02 ± 0.047 in test [2] (agonist: 3'3'-cGAMP 10 ug/mL), 1.22 ± 0.16 in test [2] (agonist: LPS 0.1 ug/mL) and 1.31 ± 0.47 in test [2] (agonist: MPLA […]). The viability score in test [3] is 0.971 (active).

With `CCCOc1cccc(C(=O)Nc2scc(-c3ccccc3)c2C(=O)OC(C)C)c1`, the NF-kB reporter amounted to 1.79 ± 0.35 in test [1] (setting [4]), 1.24 ± 0.16 in test [1] (agonist: LPS 0.1 ug/mL) and 2.23 ± 0.46 in test [1] (agonist: MPLA […]). Also, the IRF reporter in test [2] (agonist: 3'3'-cGAMP 10 ug/mL) is 0.635 ± 0.056; in test [2] (agonist: LPS 0.1 ug/mL) it was 0.66 ± 0.22; in test [2] (agonist: MPLA […]), 0.65 ± 0.041. Besides, the viability score in test [3] is 0.883 (active).

For `CCC(C)C(=O)OC1CC(C)C=C2C=CC(C)C(CCC3CC(O)CC(=O)O3)C21` (stereo unspecified), the results for the NF-kB reporter in test [1] (setting [4]), in test [1] (agonist: LPS 0.1 ug/mL) and in test [1] (agonist: MPLA […]) were 1.33 ± 0.32, 1 ± 0.061 and 1.06 ± 0.13, respectively. Besides, the IRF reporter in test [2] (agonist: 3'3'-cGAMP 10 ug/mL) turned out to be 0.919 ± 0.031; in test [2] (agonist: LPS 0.1 ug/mL), 1.19 ± 0.19; in test [2] (agonist: MPLA […]) it was 1.1 ± 0.16. Further, in test [3], the viability score was 1 (active).

For `Cc1ccc(Cn2c(N)nc3ccccc32)cc1`, the NF-kB reporter in test [1] (setting [4]) amounted to 0.363 ± 0.067; in test [1] (agonist: LPS 0.1 ug/mL), 1.21 ± 0.12; in test [1] (agonist: MPLA […]), 1.09 ± 0.098. The figures for the IRF reporter in test [2] (agonist: 3'3'-cGAMP 10 ug/mL), in test [2] (agonist: LPS 0.1 ug/mL) and in test [2] (agonist: MPLA […]) were 1.07 ± 0.07, 1.09 ± 0.23 and 1.37 ± 0.14, respectively. The viability score in test [3] was 0.702 (active).

For `CCN1C(=O)C(=Cc2c[nH]c3ccccc23)SC1=S`, the NF-kB reporter in test [1] (setting [4]) is 0.67 ± 0.075; in test [1] (agonist: LPS 0.1 ug/mL) it was 0.994 ± 0.081; in test [1] (agonist: MPLA […]), 0.868 ± 0.033. The IRF reporter in test [2] (agonist: 3'3'-cGAMP 10 ug/mL) came out at 0.813 ± 0.16; in test [2] (agonist: LPS 0.1 ug/mL), 1.02 ± 0.084; in test [2] (agonist: MPLA […]) it was 1.36 ± 0.18. For the same compound, the viability score in test [3] is 0.804 (active).

In the case of `CCCCC(=O)N(Cc1ccc(-c2ccccc2-c2nn[nH]n2)cc1)C(C(=O)O)C(C)C` (stereo unspecified), the figures for the NF-kB reporter in test [1] (setting [4]), in test [1] (agonist: LPS 0.1 ug/mL) and in test [1] (agonist: MPLA […]) were 1.12 ± 0.27, 0.965 ± 0.081 and 1.02 ± 0.082, respectively. Also, the IRF reporter in test [2] (agonist: 3'3'-cGAMP 10 ug/mL) was 0.71 ± 0.055; in test [2] (agonist: LPS 0.1 ug/mL), 1.03 ± 0.14; in test [2] (agonist: MPLA […]), 1.04 ± 0.2. Moreover, the viability score in test [3] was 1 (active).

As to `Cc1cc(C(O)CCNC(=O)COc2cccc3c2OC(C)(C)C3)c(C)o1` (stereo unspecified), the NF-kB reporter in test [1] (setting [4]) is 1.04 ± 0.099; in test [1] (agonist: LPS 0.1 ug/mL) it was 1.01 ± 0.15; in test [1] (agonist: MPLA […]), 1.01 ± 0.055. Also, the IRF reporter in test [2] (agonist: 3'3'-cGAMP 10 ug/mL) was 0.883 ± 0.038; in test [2] (agonist: LPS 0.1 ug/mL) it was 0.992 ± 0.051; in test [2] (agonist: MPLA […]) it was 0.94 ± 0.13. Moreover, the viability score in test [3] is 1 (active).

For `Cc1cc(Nc2cc(N3CCN(C)CC3)nc(Sc3ccc(NC(=O)C4CC4)cc3)n2)n[nH]1`, the NF-kB reporter in test [1] (setting [4]) was determined as 0.0769 ± 0.0068; in test [1] (agonist: LPS 0.1 ug/mL), 0.142 ± 0.0072; in test [1] (agonist: MPLA […]) it was 0.23 ± 0.021. Moreover, the IRF reporter in test [2] (agonist: 3'3'-cGAMP 10 ug/mL) stood at 0.136 ± 0.011; in test [2] (agonist: LPS 0.1 ug/mL) it was 0.537 ± 0.041; in test [2] (agonist: MPLA […]) it was 0.451 ± 0.06. Besides, in test [3], the viability score is 0.91 (active).

In the case of `COc1ccc(-c2cc(CNC(=O)c3c(F)cccc3F)no2)cc1`, the NF-kB reporter in test [1] (setting [4]) was determined as 0.713 ± 0.041; in test [1] (agonist: LPS 0.1 ug/mL), 0.742 ± 0.11; in test [1] (agonist: MPLA […]), 0.744 ± 0.042. Besides, the IRF reporter in test [2] (agonist: 3'3'-cGAMP 10 ug/mL) is 0.878 ± 0.081; in test [2] (agonist: LPS 0.1 ug/mL), 1.4 ± 0.22; in test [2] (agonist: MPLA […]) it was 1.72 ± 0.45. For the same compound, the viability score in test [3] was 0.947 (active).
